HT1080-NT tox: kills 2HG-producing HT-1080-NT fibrosarcoma cells. HT-1080-NT fibrosarcoma viability, CellTiter-Glo ATP luminescence, 48 h. Potency, µM (doses to about 46.1 µM), most hits filed as cytotoxic. actives 1.6% (n = 360,000). AID 686970;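 note: NT is the 2HG producing partner of a matched IDH1 knockdown line; nearly all actives have a fitted effect of over 55% in size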
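Viability by CellTiter-Glo luminescence after 48 h compound exposure at 37C of HT-1080-NT cells (750/well, RPMI, 5% FBS). % activity scaled between DMSO wells and medium-only wells, then curve-fitted and categorized by curve class.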
TDP1 cell noCPT: qHTS for Inhibitors of human tyrosyl-DNA phosphodiesterase 1 (TDP1): qHTS in cells in absence of CPT. Potency, µM (highest dose often 46.2 µM), usual class: inhibitors. actives 15% (n = 420,000). DT40 Tdp1-/- hTDP1 cells, no CPT, ATP luminescence, 48 h; note: nearly all actives have a fitted effect of over 55% in size
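Readout: luminescence from CellTiter-Glo after 30 min in the dark at RT. Cells: DT40 Tdp1-/- with stable hTDP1, 400/well. Exposure: compounds alone, ≥48 hr, 37 °C.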
DT40 TDP1 CPT: DT40-hTDP1 cell growth loss with CPT | Potency, µM (top dose mostly 46.2 µM), actives largely listed as inhibitors | chicken DT40 Tdp1-/-;hTDP1 cells + 20 nM CPT, ATP luminescence, 48 h | actives 12% (n = 420,000) | AID 686979; note: nearly all actives have a fitted effect of over 55% in size
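Chicken DT40 Tdp1-/- cells stably complemented with human TDP1 were seeded at 400 cells/well in medium containing 20 nM camptothecin, exposed to pin-transferred compounds, and grown at 37 °C for at least 48 hr. Viability was read as ATP luminescence.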
IL1B secr inh: inflammasome signaling inhibition, IL-1 beta readout; THP-1 LPS/ATP IL-1B secretion, AlphaLISA, 16 h; stronger effect = lower value; activity change, % at 57.5 µM; actives 4.7% (n = 360,000); AID 743279; in the data active = activity change below about -50%; inconclusive = mostly about -30% to -49%
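THP-1 cells pretreated 1 hr with compounds (up to 57.5 uM final), then stimulated with LPS (250 ng/mL final) plus ATP (1.25 mM final); secreted IL-1B measured by AlphaLISA after 16 hr, decreased signal indicating inhibition.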
HT1080 IDH1KD tx: toxicity to HT-1080 IDH1 knockdown cells (counter line); HT-1080 IDH1 knockdown viability, ATP luminescence, 48 h; AID 686971; Potency, µM (series often up to 46.1 µM), usual class: cytotoxic; actives 2% (n = 360,000)
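In this qHTS, HT-1080 cells depleted of IDH1 are exposed for 48 h at 37 °C to compound titrations. Toxicity is scored from CellTiter-Glo luminescence, with DMSO as full viability and medium alone as none.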
Hits are given with their value; - = inactive; ? = inconclusive; . = no result shown. Most compounds without a hit are left out; they make up all but 19% or so of the library. Unless noted, calls come from the whole dose curve; as a rule, active = well fitted curve in the direction sought with a large enough effect; inconclusive = small, poorly fitted or top-dose-only effect, or another doubt; inactive = no such curve, though single readings can be large; an effect the other way counts as inactive or inconclusive.

SMILES	HT1080-NT tox	TDP1 cell noCPT	DT40 TDP1 CPT	IL1B secr inh	HT1080 IDH1KD tx
COc1ccc[n+](CC(=O)c2ccc(F)cc2)c1	.	-	-	.	.
O=C(Cn1c(=O)n(Cc2ccc(C(=O)NCc3ccccc3Cl)cc2)c(=O)c2ccccc21)Nc1ccc(F)c(Cl)c1	.	-	-	.	.
COc1ccc(N2CCN(CCNC(=O)C3CCN(S(=O)(=O)c4cccs4)CC3)CC2)cc1	-	?	?	-	-
COc1ccccc1NC(=O)Cn1c(=O)n(-c2ccccc2Cl)c(=O)c2sc3ccccc3c21	.	10.3µM	?	.	.
Cc1ccc(NC(=S)NCCN(C2CCCCC2)C2CCCC2)cc1	-	?	?	-	-
Cc1cc(C(=O)CSc2nc3ccc(Cl)cc3[nH]2)c(C)n1C	-	?	?	-	-
O=C(CNC(=O)c1ccc2c(c1)OCO2)N/N=C/c1cc(Br)ccc1O	?	8.2µM	8.2µM	-	12µM
COC(=O)c1ccc2cn[nH]c2c1	-	-	-	-	-
O=C(C[n+]1ccccc1)N/N=C/c1cc(Br)cc(Br)c1O	?	-	-	-	?
Cc1ccccc1S(=O)c1ccccc1C(=O)O (stereo unspecified)	-	-	-	-	-
CNc1nc(-c2cccc(NS(C)(=O)=O)c2)nc2ccccc12	.	-	-	.	.
COc1cccc(NC(=O)c2oc3ccc(S(=O)(=O)N4CCCCCC4)cc3c2C)c1	.	18µM	18µM	.	.
O=C(CCC(=O)Nc1ccc(Br)cc1)N/N=C/c1cc([N+](=O)[O-])ccc1O	-	?	23µM	-	-
O=C(CNC1CC1)Nc1cc(C(F)(F)F)ccc1Cl	-	-	-	-	-
Cc1cc(C)c2c(=O)n(CC(=O)NCCCN3CCOCC3)sc2n1	-	6.51µM	4.11µM	-97.3	-
Cc1ccc(C(=O)NC(=S)NCc2ccco2)cc1	-	?	-	-	-
CCn1c(=O)c(C(=O)NNC(=O)c2ccccc2Cl)c(O)c2ccccc21	?	?	?	-	-
CCOC(=O)c1ccc(NC(=O)CSc2nc(=O)n3cccc(C)c3n2)cc1	-	13µM	20.6µM	?	-
Cc1ccc(CNC(=O)CCCc2cn(C)c3ccccc23)cc1	-	?	?	-	-
CCOC(=O)Cc1csc(NC(=O)Nc2ccc(OC(F)(F)F)cc2)n1	-	18µM	?	-	?
CCOC(=O)c1ccc(NC(=O)Cn2cc(C(=O)c3ccc(CC)cc3)c(=O)c3ccc(C)nc32)cc1	.	5.8µM	11.6µM	.	.
CC(=O)c1cc(C#N)c(SCC(=O)OC(C)(C)C)nc1C	-	?	20.6µM	-	-
Cc1oc2ncn(C)c(=O)c2c1C(=O)NC(C)c1ccccc1 (stereo unspecified)	.	-	-	.	.
CCc1c(O)nc(SC2CC(=O)N(c3ccc(F)c(Cl)c3)C2=O)[nH]c1=O (stereo unspecified)	-	-	-	-	-
COc1cccc(/C=N/NC(=O)c2c(C)nc3ccc(Br)cn23)c1O	?	3.3µM	4.6µM	-	?
SMILES	HT1080-NT tox	TDP1 cell noCPT	DT40 TDP1 CPT	IL1B secr inh	HT1080 IDH1KD tx
O=C(CNC(=O)c1ccccc1F)NCc1ccccn1	-	-	-	-	-
Cc1nc2ccccc2c2c1C(=O)N(C1CCCCCCC1)C2=O	-	-	-	-	-
CC(C)[C@H](NC(=O)c1ccc(Cl)cc1)C(=O)OCC(=O)N1CCN(c2ccccc2)CC1	-	21µM	?	-	-
CCc1ccccc1OCC(=O)Nc1cc(S(=O)(=O)N(CC)CC)ccc1N1CCOCC1	-	16µM	21µM	-	-
CNC(=O)c1[nH]cnc1C(=O)N[C@@H](C)C(=O)OCc1ccccc1	-	-	?	-	-
Cc1ccc2c3c1C1(C(=O)N3C(C)(C)CC2C)C(C#N)=C(N)Oc2cc(O)ccc21 (stereo unspecified)	?	-	-	?	?
C=CCC[C@H](Cc1ccc(F)cc1)C(=O)OC[C@@H](C)NC(=O)[C@H](CC=C)CC(=O)N(CCO)Cc1ccccc1	-	18µM	15µM	-	-
C=CCn1c(=O)[nH]c2cc(C(=O)N3CCN(c4ccc(C(C)=O)cc4)CC3)ccc2c1=O	-	16.4µM	20.6µM	-	?
COc1ccc(C)cc1N(C(=O)c1snc(C(N)=O)c1N)C(C(=O)NC1CCCC1)c1ccc(F)cc1 (stereo unspecified)	?	16µM	?	-	-
O=C(N/N=C/c1c[nH]c2ccc(Br)cc12)c1ccn(Cc2ccc(Cl)cc2Cl)n1	?	21µM	?	?	?
CCOc1cc(CNc2ccc(Br)cc2)cc(Br)c1OCC(=O)NC(C)(C)C	?	?	20.6µM	-	?
O=C(NCCNc1ccc([N+](=O)[O-])cc1C(F)(F)F)c1cccc(F)c1	-	21µM	?	-	-
CCN(CC)S(=O)(=O)c1ccc(C(=O)Nc2nnc(NC(=S)Nc3ccccc3)s2)cc1	-	23µM	?	-	?
O=C1N[C@@H](Cc2ccccc2)COC(=O)[C@@H](Cc2ccc(F)cc2)CC/C=C/C[C@H]1CC(=O)N(CCO)Cc1ccccc1	?	6.5µM	?	-	?
CCOc1ccc(N2Cc3ccccc3C2)cc1	-	?	-	-	-
CC1CN(c2nc3c(c(=O)n(C)c(=O)n3C)n2Cc2c(Cl)cccc2Cl)CC(C)O1 (stereo unspecified)	-	?	?	-	-
Cc1c(/C=N/NC(=O)c2ccccc2O)c2ccccn2c1C(=O)c1ccc(F)cc1	?	23.1µM	?	-87.6	?
CC(=O)Oc1cc2c3c(c1)/C(=C1/SC(=S)NC1=O)C(=O)N3C(C)(C)C=C2C	-	-	-	-	-
COc1cc(NC(=O)c2cc(-c3ccc(Cl)c(Cl)c3)on2)cc(OC)c1OC	.	?	8.2µM	.	.
CSc1cc(-c2ccc(Cl)cc2)n(Cc2ccccc2)c(=O)c1C#N	-	15µM	?	-	-
COc1ccc(OC)c(CCNc2nc3ccccc3c3nc(-c4cccnc4)nn23)c1	.	?	-	.	.

Bioassay records: PubChem, National Center for Advancing Translational Sciences (NCATS)
